Test results taken from PubChem BioAssay.
Activity calls are given as the source filed them.

Columns and labels:
[1] = optical density shifts of acrAB sulA E. coli – strain DRC41, OD650, 48 h, E. coli filamentation inducer project, primary screen (AID 1152); conditions: higher = more signal, called active from +8 up or from −8 down;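 note: E. coli MC1000 strain DRC41 lacking acrAB efflux pump and sulA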
[2] = probe aLefty1 binding on compound microarray – biochemical, small-molecule microarray, 635/667 nm fluorescence, primary screen (AID 1153); conditions: higher = more signal;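 note: score merges spot fluorescence with signal-to-noise ratio from the scanned slide images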
[3] = plasmodial surface anion channel blockers, osmotic lysis – cell-based, P. falciparum Indochina, OD700, 1 h, primary screen (AID 1154); conditions: P. falciparum Indochina infected RBC osmotic lysis, higher = more signal, called active from +8 up or from −8 down
[4] = plasmodial surface anion channel blockers, osmotic lysis – cell-based, P. falciparum Indochina, OD700, 2 h, primary screen (AID 1155);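 note: lysis reports solute entry through the parasite surface anion channel PSAC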; conditions: P. falciparum Indochina infected erythrocytes, higher = more signal, called active from +8 up or from −8 down
[5] = changes in parasitized red cell lysis, either direction – P. falciparum Indochina, OD700, 3 h, PSAC antagonist project, primary screen (AID 1156); conditions: P. falciparum-infected erythrocytes, osmotic lysis, higher = more signal, called active from +8 up or from −8 down
[6] = plasmodial surface anion channel blockers, osmotic lysis – cell-based, P. falciparum Indochina, OD700, 18 h, primary screen (AID 1157); conditions: P. falciparum Indochina infected erythrocytes, osmotic lysis OD700, 18 h; higher = more signal, called active from +8 up or from −8 down
[7] = S6 kinase pathway phospho-S6 level changes – cell-based, A549, cytoblot, luminescence, serum-stimulated, primary screen (AID 1158); conditions: 5 h, higher = more signal;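 note: serum-stimulated A549 lung adenocarcinoma cells; signal is phosphorylated S6 detected by cytoblot immunostaining with HRP secondary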
[8] = target: NADPH oxidase 2 (Homo sapiens) (UniProt P04839); test: compounds shifting NOX2 Amplex Red fluorescence – cell-based, HEK293-NOX2, PMA-stimulated, NOX inhibitor project, primary screen (AID 1159); conditions: 45 min, higher = more signal, called active from +8 up or from −8 down; note: test concentration not given here
NADPH oxidase 2 (Homo sapiens), sequence (P04839 whole entry, looked up): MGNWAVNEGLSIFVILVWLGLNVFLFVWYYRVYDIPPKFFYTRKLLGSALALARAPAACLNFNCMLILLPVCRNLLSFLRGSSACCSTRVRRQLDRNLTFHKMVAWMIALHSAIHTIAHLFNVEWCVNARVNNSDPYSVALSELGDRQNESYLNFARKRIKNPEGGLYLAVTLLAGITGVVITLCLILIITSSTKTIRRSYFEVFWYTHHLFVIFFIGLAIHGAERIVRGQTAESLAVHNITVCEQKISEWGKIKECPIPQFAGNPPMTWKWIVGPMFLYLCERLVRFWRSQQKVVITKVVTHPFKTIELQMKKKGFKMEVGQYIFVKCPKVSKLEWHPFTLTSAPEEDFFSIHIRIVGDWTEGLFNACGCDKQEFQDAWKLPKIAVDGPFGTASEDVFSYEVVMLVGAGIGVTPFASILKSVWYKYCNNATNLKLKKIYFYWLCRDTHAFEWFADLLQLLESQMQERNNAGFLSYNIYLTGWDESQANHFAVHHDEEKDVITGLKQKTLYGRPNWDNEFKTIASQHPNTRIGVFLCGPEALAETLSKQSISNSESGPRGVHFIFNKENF

[9] = target: NADPH oxidase 4 (Homo sapiens) (UniProt Q9NPH5); test: compounds shifting NOX4 Amplex Red fluorescence – cell-based, HEK293-NOX4, tetracycline-induced, NOX inhibitor project, primary screen (AID 1160); conditions: HEK293-NOX4, Amplex Red H2O2 fluorescence, 45 min; higher = more signal, called active from +8 up or from −8 down
NADPH oxidase 4 (Homo sapiens), sequence (Q9NPH5 whole entry, looked up): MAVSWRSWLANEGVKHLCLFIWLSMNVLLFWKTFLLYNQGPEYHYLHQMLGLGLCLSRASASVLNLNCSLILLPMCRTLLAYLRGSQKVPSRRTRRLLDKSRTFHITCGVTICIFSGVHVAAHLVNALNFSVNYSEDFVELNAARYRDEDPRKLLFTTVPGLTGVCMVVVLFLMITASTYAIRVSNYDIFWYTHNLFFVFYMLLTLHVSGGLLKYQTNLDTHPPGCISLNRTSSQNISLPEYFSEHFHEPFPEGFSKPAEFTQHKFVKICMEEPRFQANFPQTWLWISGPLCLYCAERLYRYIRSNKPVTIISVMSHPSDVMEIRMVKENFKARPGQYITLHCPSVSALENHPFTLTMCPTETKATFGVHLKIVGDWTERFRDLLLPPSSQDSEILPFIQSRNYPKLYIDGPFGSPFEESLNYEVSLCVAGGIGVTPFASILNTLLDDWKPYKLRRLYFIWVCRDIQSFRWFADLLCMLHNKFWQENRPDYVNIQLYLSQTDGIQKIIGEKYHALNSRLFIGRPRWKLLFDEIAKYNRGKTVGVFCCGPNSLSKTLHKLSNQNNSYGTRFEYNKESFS

[10] = target: NADPH oxidase 5 (Homo sapiens) (UniProt Q96PH1); test: compounds shifting NOX5 Amplex Red fluorescence – cell-based, HEK293-NOX5, NOX inhibitor project, primary screen (AID 1161); conditions: HEK293-NOX5, ionomycin, 45 min, higher = more signal
NADPH oxidase 5 (Homo sapiens), sequence (Q96PH1 whole entry, looked up): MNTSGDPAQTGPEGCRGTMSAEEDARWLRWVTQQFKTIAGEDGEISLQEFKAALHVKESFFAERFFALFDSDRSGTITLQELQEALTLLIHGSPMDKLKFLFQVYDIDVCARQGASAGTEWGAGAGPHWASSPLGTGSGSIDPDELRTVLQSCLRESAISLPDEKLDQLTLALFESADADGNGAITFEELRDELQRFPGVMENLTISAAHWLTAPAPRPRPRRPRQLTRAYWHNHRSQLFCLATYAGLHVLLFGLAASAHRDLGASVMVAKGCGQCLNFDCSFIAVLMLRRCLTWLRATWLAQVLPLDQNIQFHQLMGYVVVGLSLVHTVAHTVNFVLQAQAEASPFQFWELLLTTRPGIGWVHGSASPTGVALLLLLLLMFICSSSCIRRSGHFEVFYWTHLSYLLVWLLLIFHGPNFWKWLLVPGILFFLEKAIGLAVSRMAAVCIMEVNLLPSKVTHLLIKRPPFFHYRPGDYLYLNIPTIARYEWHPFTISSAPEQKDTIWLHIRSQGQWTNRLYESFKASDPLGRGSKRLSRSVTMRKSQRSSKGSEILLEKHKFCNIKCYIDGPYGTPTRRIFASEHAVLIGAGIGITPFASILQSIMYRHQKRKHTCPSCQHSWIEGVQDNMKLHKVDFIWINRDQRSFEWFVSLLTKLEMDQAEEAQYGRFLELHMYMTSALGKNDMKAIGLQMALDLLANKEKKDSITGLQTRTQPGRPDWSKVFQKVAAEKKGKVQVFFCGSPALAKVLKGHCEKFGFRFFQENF

Row | SMILES | z-score [1] | composite z-score [2] | z-score [3] | z-score [4] | z-score [5] | z-score [6] | z-score [7] | z-score [8] | z-score [9] | z-score [10]
1 | Cc1ccccc1C(O)C1C=CC2C(=O)N(C)C(=O)C2N1Nc1ccccc1 (stereo not given) | -1.71 (inactive) | 0.274 | 1.15 (inactive) | 0.737 (inactive) | -0.0787 (inactive) | 1.1 (inactive) | -0.711 | -1.39 (inactive) | -4.19 (inactive) | -2.72
2 | CC(=O)C1=CCC(c2ccccc2)N(S(=O)(=O)c2ccc(C)cc2)C1 (stereo not given) | -1.12 (inactive) | 0.157 | 2.75 (inactive) | 1.5 (inactive) | 1.4 (inactive) | 1.07 (inactive) | -0.26 | -0.179 (inactive) | -1.4 (inactive) | 0.0221
3 | N[C@@H](Cc1ccccc1)Cn1cc(-c2ccccc2)nn1 | -2.54 (inactive) | 0.271 | 5.12 (inactive) | 0.745 (inactive) | 0.0287 (inactive) | 0.53 (inactive) | -0.209 | 0.659 (inactive) | 0.45 (inactive) | 0.448
4 | N#Cc1ccc(NN2C(C(O)c3ccc([N+](=O)[O-])cc3)C=CC3C(=O)N(c4ccccc4)C(=O)C32)cc1 (stereo not given) | -2.18 (inactive) | 0.0927 | 11.9 (active) | 2.06 (inactive) | 0.362 (inactive) | 1.49 (inactive) | -0.946 | -1.45 (inactive) | -4.95 (inactive) | -3.56
5 | Cc1ccc([C@H]2[C@H](C(=O)O)[C@H](Sc3ccccc3)[C@@H](C(C)C)N2S(=O)(=O)c2ccc(C)cc2)cc1 | -1.51 (inactive) | -0.0675 | 1.09 (inactive) | 0.456 (inactive) | -0.922 (inactive) | 0.781 (inactive) | -0.137 | 1.01 (inactive) | 0.349 (inactive) | 1.16
6 | O=C1N(CCS(=O)(=O)c2ccccc2)Cc2ccccc2C[C@]12N=C(c1ccc(OCCCO)cc1)O[C@@H]2c1ccccc1 | 0.697 (inactive) | 1.66 | 22.2 (active) | 8.54 (active) | 0.443 (inactive) | 0.427 (inactive) | 2.67 | -0.282 (inactive) | 1 (inactive) | -0.517
7 | CO[C@H]1O[C@H](CO)[C@@H](OC(=O)Nc2ccc(Oc3ccccc3)cc2)[C@H](OC(=O)Nc2ccccc2)[C@H]1OC(=O)Nc1ccccc1 | 0.415 (inactive) | 0.407 | 3.14 (inactive) | 1.09 (inactive) | 1.4 (inactive) | 0.766 (inactive) | 0.696 | -0.909 (inactive) | -3.18 (inactive) | -0.854
8 | COCCOC(=O)N1C(=O)[C@@]2(c3ccccc31)[C@H](C(=O)Nc1nc3ccccc3s1)[C@H]1C(=O)O[C@H](c3ccccc3)[C@H](c3ccccc3)N1[C@@H]2c1ccc(OCCO)cc1 | 0.258 (inactive) | 0.258 | 4.45 (inactive) | 1.76 (inactive) | 0.505 (inactive) | 1.63 (inactive) | 0.44 | -0.207 (inactive) | 0.842 (inactive) | 2.22
9 | COC(=O)[C@@]1(Cc2ccc(OC)cc2)[C@H]2c3cc(C(=O)N4CCCC4)n(Cc4ccccn4)c3C[C@H]2CN1C(=O)c1ccccc1 | -0.824 (inactive) | 0.595 | 3.64 (inactive) | 0.537 (inactive) | 1.1 (inactive) | 0.814 (inactive) | -0.569 | 0.29 (inactive) | -1 (inactive) | -3.2
10 | NCCCCCNC(=O)[C@H]1C[C@H]2C(=O)NCC(=O)N2[C@H]1c1cccc(OCCO)c1 | 1.5 (inactive) | -0.505 | 2.03 (inactive) | 0.508 (inactive) | 2.65 (inactive) | 0.0799 (inactive) | 0.753 | 0.972 (inactive) | 1.02 (inactive) | 1.39
11 | CCCCCN1CC=CC23O[C@@H]4/C=C\CCCOC(=O)C4[C@H]2C(=O)N(CCCCCCO)[C@@H]3C1=O (stereo not given in full) | 2.24 (inactive) | -0.146 | 2.25 (inactive) | 0.753 (inactive) | -0.387 (inactive) | 0.158 (inactive) | 5.32 | 0.876 (inactive) | 0.243 (inactive) | 1.75
12 | COC(=O)[C@@]1(Cc2ccccc2)[C@H]2c3cc(C(=O)N4CCCC4)n(C)c3C[C@H]2CN1C(=O)c1ccccc1 | -0.308 (inactive) | 0.321 | 1.54 (inactive) | -0.0273 (inactive) | 0.835 (inactive) | 0.396 (inactive) | -0.0948 | -0.153 (inactive) | -0.653 (inactive) | -1.45
13 | C=CC[C@]1(C(=O)N2CCOCC2)N=C(c2ccc(OCCCO)cc2)O[C@H]1c1ccccc1 | 0.104 (inactive) | 0.302 | 11.3 (active) | 1.09 (inactive) | 0.492 (inactive) | 0.471 (inactive) | -0.0044 | -1.59 (inactive) | 0.486 (inactive) | -0.921
14 | C=C[C@@H](COC(C)=O)N(Cc1ccc([N+](=O)[O-])cc1)S(=O)(=O)c1ccc(Br)cc1 | 2 (inactive) | 0.0012 | 7.66 (inactive) | 0.824 (inactive) | 2.31 (inactive) | 0.79 (inactive) | 0.354 | 0.495 (inactive) | 0.851 (inactive) | -0.559
15 | COCCCNC(=O)[C@@]1(CCC(=O)OC(C)(C)C)N=C(c2ccc(OCCCO)cc2)O[C@H]1c1ccccc1CN=[N+]=[N-] | 0.369 (inactive) | 0.428 | 23.2 (active) | 4.71 (inactive) | 1.35 (inactive) | 0.883 (inactive) | 0.0769 | 1.95 (inactive) | 2.2 (inactive) | 2.48
16 | O=C1N(CCS(=O)(=O)c2ccccc2)Cc2ccccc2[C@H]2OC(c3ccc(OCCCO)cc3)=N[C@@]12CCS(=O)(=O)c1ccccc1 | -0.0143 (inactive) | 0.197 | 31.1 (active) | 28.4 (active) | 3.2 (inactive) | 6.48 (inactive) | 0.834 | 0.644 (inactive) | 1.5 (inactive) | 0.357
17 | COc1ccc(CCNC(=O)[C@@]2(c3ccc([N+](=O)[O-])cc3)CC(=O)N(CC34CC5CC(CC(C5)C3)C4)[C@@H]2c2ccc(CO)cc2)cc1 | 0.0305 (inactive) | 0.155 | 4.6 (inactive) | 0.522 (inactive) | 3.14 (inactive) | -0.24 (inactive) | 2 | -0.956 (inactive) | -4.54 (inactive) | -3.97
18 | [N-]=[N+]=NCc1ccccc1C[C@]1(C(=O)O)N=C(c2ccc(OCCCO)cc2)O[C@H]1c1ccccc1CN=[N+]=[N-] | -0.813 (inactive) | 0.222 | 21.5 (active) | 3.96 (inactive) | 0.649 (inactive) | 0.321 (inactive) | -0.591 | -0.331 (inactive) | 1.11 (inactive) | 2.29
19 | COc1cc2c(cc1OC)CN(C(=O)[C@@H]1[C@H]3C(=O)O[C@H](c4ccccc4)[C@H](c4ccccc4)N3[C@H](c3ccccc3OCCO)[C@@]13C(=O)Nc1ccc(C#CCNC(N)=O)cc13)CC2 | 0.97 (inactive) | 0.882 | 1.14 (inactive) | -0.45 (inactive) | 0.333 (inactive) | -2.15 (inactive) | 3.09 | 1.24 (inactive) | 0.964 (inactive) | -0.0555
20 | CC(C)C(O)C1C=CC2C(=O)N(c3ccccc3)C(=O)C2N1Nc1ccc(C#N)cc1 (stereo not given) | -0.411 (inactive) | 0.797 | 12 (active) | 1.1 (inactive) | 2.03 (inactive) | 0.875 (inactive) | -1.09 | -1.81 (inactive) | -4.46 (inactive) | -2.83
21 | COCCOC(=O)N1C(=O)[C@@]2(c3cc(C#CCC(C(=O)OC)C(=O)OC)ccc31)[C@H](c1ccc(O)cc1)N1[C@H](c3ccccc3)[C@H](c3ccccc3)OC(=O)[C@H]1[C@@H]2C(N)=O | -0.648 (inactive) | 0.245 | 9.52 (active) | 1.33 (inactive) | 0.0021 (inactive) | 0.213 (inactive) | -0.185 | 1.4 (inactive) | 0.525 (inactive) | 1.14
22 | Cc1ccc(S[C@]2(C(=O)O)CC(=O)N(C3Cc4ccccc4C3)[C@@H]2c2ccc(CO)cc2I)cc1 | -0.453 (inactive) | -0.0559 | 6.6 (inactive) | 1.1 (inactive) | 0.356 (inactive) | 0.474 (inactive) | -0.148 | 1.84 (inactive) | -2.99 (inactive) | -1.78
23 | C=CC(COC(C)=O)NS(=O)(=O)c1ccc(Br)cc1 (stereo not given) | -1.32 (inactive) | 0.157 | 0.132 (inactive) | -0.168 (inactive) | -0.73 (inactive) | -0.064 (inactive) | 0.495 | -0.334 (inactive) | -0.0279 (inactive) | -0.377
24 | CCOc1cc(C(O)C2C=CC3C(=O)N(c4ccccc4)C(=O)C3N2Nc2ccc([N+](=O)[O-])cc2)ccc1O (stereo not given) | -1.48 (inactive) | -0.0011 | 14.3 (active) | 1.52 (inactive) | 0.839 (inactive) | 0.557 (inactive) | -0.77 | -3.36 (inactive) | -4.89 (inactive) | -4.11
25 | O=C1[C@]2(CO)C=C(Br)[C@@H](C[C@@H]2c2ccccc2)[C@@]12CO2 | 0.168 (inactive) | -0.188 | 0.0883 (inactive) | 0.0579 (inactive) | -0.533 (inactive) | -0.187 (inactive) | -0.364 | 0.538 (inactive) | 0.662 (inactive) | -0.211
26 | COc1ccc([Si](C)(C)[C@H]2[C@H](CCn3cc(CCO)nn3)O[C@@]3(C(=O)N(Cc4ccc(N5CCOC5=O)cc4)c4ccccc43)[C@@H]2C)cc1 | 0.176 (inactive) | 0.308 | 33.4 (active) | 34.8 (active) | 2.62 (inactive) | 6.01 (inactive) | 0.711 | -0.564 (inactive) | 2.16 (inactive) | -0.419
